Measured values: PubChem BioAssay AID624296 (National Center for Advancing Translational Sciences (NCATS), 2012)
Screen size: about 350,000 compounds; about 9,900 (2.8%) were called active. About 15% were inconclusive and are not listed. Many of the other results were omitted from the sample, so actives are more common in it than they were. Values without a mark were called inactive. The call rests on the fitted dose curve; in most records, active means well fitted activation curve with a large enough effect; inconclusive means small, poorly fitted or top-dose-only effect; inactive means no such curve, though single readings can be large or run the other way.

Assay: A quantitative high throughput screen for small molecules that induce DNA re-replication in MCF 10a normal breast cells. Further: nearly all actives have a fitted effect of over 50% in size. On activity, positive = re-replication: % of control where 0% means no effect.
Conditions: MCF 10A DNA re-replication, Hoechst nuclear intensity, 48 h; series mostly up to 46.1 µM; activity, positive = re-replication: at the top concentration
Potency means the concentration at half of the fitted maximal effect.

Compared with `O=C(OCCN1C(=O)c2ccccc2C1=O)[C@@H]1CC(O)CN1S(=O)(=O)c1ccccc1[N+](=O)[O-]` (stereo partly specified), `O=C(c1ccc2c(c1)C(=O)N(Cc1ccncc1)C2=O)N1CCN(S(=O)(=O)c2ccc(OC(F)(F)F)cc2)CC1` is lower in “activity, positive = re-replication” value: 5.67% for the first, -6.6% for the second.

Going from `COc1ccc(/C=C/C(=O)OCC(=O)Nc2cccc(Oc3ccccc3)c2)c(OC)c1` to `COc1cccc(NC(=O)CN(C)C(=O)/C=C/c2cc(OC)ccc2OC)c1`, the “activity, positive = re-replication” value rises from -5.63% to 0.159%.

First: CC(=O)NC(CC(=O)Nc1ccc(S(=O)(=O)N2CCOCC2)cc1)c1ccccc1 (stereo unspecified)
Second: COc1ccc(/C=C/C(=O)Nc2ccc(C)cc2)cc1S(=O)(=O)N1CCOCC1
The “activity, positive = re-replication” value of the first is higher: 0.442% for the first, -4.4% for the second.

First: CCCn1c(=NC(C)=O)c(C(=O)OCC)cc2c(=O)n3ccccc3nc21
Second: CCOCCCNC(=O)c1cc2c(=O)n3ccccc3nc2s1
The “activity, positive = re-replication” value of the first is lower: -5.83% for the first, 0.195% for the second.

Compared with `C/C(=N/OC(=O)c1c(-c2c(F)cccc2Cl)noc1C)c1cnccn1`, `COc1ccc(/C=C/C(=O)Nc2cccnc2)cc1OC` is lower in “activity, positive = re-replication” value: -1.23% for the first, -3.51% for the second.

First: Cc1noc(C)c1NC(=O)Nc1cccc2c1O[C@H](CN(C)S(=O)(=O)c1c(C)noc1C)[C@@H](C)CN([C@H](C)CO)C2=O
Second: Cc1cccc(C)c1Nc1nnc(SCC(=O)NCCCN2CCCC2=O)s1
The “activity, positive = re-replication” value of the first is higher: 1.25% for the first, -0.211% for the second.

Going from `CCc1nnc(NC(=O)c2cc(S(=O)(=O)N3CCN(CC)CC3)ccc2Cl)s1` to `COc1ccccc1N1CCN(S(=O)(=O)c2ccc(Cl)cc2)CC1`, the “activity, positive = re-replication” value rises from -8.12% to 14.9%.

First: CCCN(CC(=O)Nc1ccccc1C)C(=O)c1cc(=O)[nH]c2ccccc12
Second: CCCC(NCC(=O)Nc1ccccc1C(=O)NC1CC1)c1ccccc1 (stereo unspecified)
The “activity, positive = re-replication” value of the first is higher: 10.5% for the first, 8.84% for the second.

Going from `CC1CCc2[nH]c3ccc(C(=O)N(C)CC(=O)Nc4cccc(F)c4)cc3c2C1` (stereo unspecified) to `CN(C(=O)c1cccc(NC(=O)Cc2ccc(NC(=O)C3CCCN(C(=O)C4CC4)C3)cc2)c1)C1CC1` (stereo unspecified), the “activity, positive = re-replication” value falls from 19.4% to -45.3%.

Compared with `CN1CCOC1c1ccc(C2OCCN2C)cc1` (stereo unspecified), `Cc1ccc(C(C)C)cc1OCCN1CCCC1` is higher in “activity, positive = re-replication” value: -3.01% for the first, 16% for the second.

First: O=C1C=C(c2ccnc3cc(Cl)ccc23)C[C@@H](c2ccc3c(c2)OCO3)C1
Second: Cc1ccc(C(=O)NNC(=O)c2ccc3c(c2)OCCO3)cc1
The “activity, positive = re-replication” value of the first is lower: -2.45% for the first, 9.08% for the second.

First: CCOc1ncccc1C(=O)Nc1ccc2c(c1)OCCO2
Second: O=S(=O)(NCCCCCCNS(=O)(=O)c1c(F)cccc1F)c1ccc2c(c1)OCCO2
The “activity, positive = re-replication” value of the first is lower: -0.515% for the first, 12.4% for the second.

Going from `COc1ccc(C(=O)N2CCN(c3ncccn3)CC2)cc1S(=O)(=O)N1CCOCC1` to `O=C(OCC(=O)N1CCCCCC1)c1ccc(Br)c(S(=O)(=O)N2CCOCC2)c1`, the “activity, positive = re-replication” value rises from 0.66% to 1.89%.

Going from `CCC(=O)N1CCN(c2ccccc2NC(=O)COc2cccc(C)c2C)CC1` to `Cc1ccc(S(=O)(=O)N2CCN(C(=O)COC(=O)/C=C/c3cccc(Cl)c3)CC2)c(C)c1`, the “activity, positive = re-replication” value falls from 11.5% to 2.86%.

Compared with `C/C=C/c1ccc(OCC(=O)OCC(=O)Nc2c(C)nn(-c3ccccc3)c2C)c(OC)c1`, `COc1cc(/C=C/C(=O)OCC(=O)NCCCc2ccccc2)ccc1O` is higher in “activity, positive = re-replication” value: 0.529% for the first, 6.85% for the second.

Compared with `COc1ccc(OC)c(S(=O)(=O)Nc2c(C)nn(C)c2C)c1`, `COc1cc2[nH]c(O)c(C=O)c2cc1OC` is higher in “activity, positive = re-replication” value: 2.29% for the first, 5.23% for the second.

First: O=C(N[C@H]1C/C=C\C(c2ccc(F)cc2)N(Cc2ccccc2)C(=O)C1)OCC1c2ccccc2-c2ccccc21 (stereo partly specified)
Second: O=C(N[C@@H]1C/C=C\C[C@@H](CC(=O)N(CCO)Cc2ccccc2)C(=O)N[C@H](Cc2ccccc2)COC1=O)OCC1c2ccccc2-c2ccccc21
The “activity, positive = re-replication” value of the first is lower: -15% for the first, -2.36% for the second.

Going from `Cc1ccsc1C(=O)NC1CCCCC1C` (stereo unspecified) to `Cc1cc(C(=O)COc2ccccc2Cl)c(C)n1C1CC1`, the “activity, positive = re-replication” value rises from 4.61% to 13.9%.

Going from `CC(=O)Nc1ccc(-c2csc(NC=C3C(=O)OC(C)(C)OC3=O)n2)cc1` to `CC(=O)Nc1ccc(S(=O)(=O)Nc2nc(-c3ccc(C(C)(C)C)cc3)cs2)cc1`, the “activity, positive = re-replication” value falls from -2.67% to -4.78%.

First: O=C(O[C@@H]1[C@H](Cc2ccccc2)NS(=O)(=O)[C@H]2C[C@@H]3C=C[C@]12O3)c1ccccc1Br
Second: CCN1C[C@@H]2[C@@H]3C(=O)N(Cc4ccccc4)C(=O)[C@@H]3[C@](Cc3ccccc3)(C(=O)OC)N2C1=NC1CCCCC1
The “activity, positive = re-replication” value of the first is lower: -7.18% for the first, -4.94% for the second.

First: NC(=O)c1ncn([C@@H]2O[C@H](CNCc3cnc(N4CCOCC4)s3)[C@@H](O)[C@H]2O)n1
Second: CCOC(=O)N1CCN(C(=O)C2CCCN(c3ncnc4c3sc3cccc(F)c34)C2)CC1 (stereo unspecified)
The “activity, positive = re-replication” value of the first is lower: 4.83% for the first, 8.33% for the second.

Going from `CC(=O)NC12CC3CC(C1)CC(C(=O)N1CCN(S(=O)(=O)c4cccs4)CC1)(C3)C2` to `CC[C@]12c3[nH]c4cc(CCC(=O)N(C)C)ccc4c3CCN1C(=O)[C@@H](CC(=O)NCCCn1ccnc1)C[C@@H]2C(=O)N1CCN(C(=O)C2CC2)CC1`, the “activity, positive = re-replication” value falls from 5.55% to 1.8%.

Going from `CN1C(=O)[C@H]2[C@@H](/C=C/c3ccccc3)N3C(=O)CN(Cc4ccc(-c5ccccc5)cc4)C(=O)[C@@]3(C)[C@H]2C1=O` to `CCc1ccc(CNC(=O)C2CC(=O)N(CCc3ccc(C)cc3)C2)cc1` (stereo unspecified), the “activity, positive = re-replication” value falls from 9.52% to -6.43%.

Going from `Cc1ccc(NC(=O)N2CCC(c3nc4c(nnn4Cc4c(F)cccc4Cl)c(=O)[nH]3)CC2)cc1` to `COc1ccc(-n2nc3c(N4CCC(C(=O)NCc5ccccc5)CC4)nnc(C)c3c2C)cc1`, the “activity, positive = re-replication” value rises from -3.7% to 4.26%.

First: C(#CCN1CCOCC1)CCCN1CCOCC1
Second: O=C(C(Cl)Cl)N1CCN(c2ccccn2)CC1
The “activity, positive = re-replication” value of the first is lower: -3.95% for the first, -1.55% for the second.

First: O=[N+]([O-])c1ccc(C=NN=Cc2ccc([N+](=O)[O-])cc2)cc1
Second: O=[N+]([O-])c1cc2ccccc2nc1-c1ccccc1
The “activity, positive = re-replication” value of the first is lower: -0.0464% for the first, 5.75% for the second.

Compared with `Cn1c(CNC(=O)c2ccco2)nnc1SCC(=O)N1CCN(c2ccccc2)CC1`, `Cc1nnc(SCC(=O)N2CCN(c3ccccc3)CC2)n1-c1ccccc1` is higher in “activity, positive = re-replication” value: 2.16% for the first, 8.74% for the second.

Compared with `CCCC(O)(c1ccccc1)C(c1ccccc1)c1ccccn1` (stereo unspecified), `Cc1ccc(NC(=O)C(c2ccccc2)N2CCN(C(=O)c3ccco3)CC2)cc1` (stereo unspecified) is lower in “activity, positive = re-replication” value: -1.11% for the first, -11.4% for the second.

Going from `O=Cc1c(Nc2ccccc2Cl)nc2ccccn2c1=O` to `O=Cc1c(N2CCN(c3cccc(Cl)c3)CC2)nc2ccccn2c1=O`, the “activity, positive = re-replication” value falls from 12.2% to 11.1%.

Going from `CCCn1nc(NS(=O)(=O)c2ccc(F)cc2)c2cc3ccccc3nc21` to `COc1cccc2cc(S(=O)(=O)c3ccc(C)cc3)/c(=N/NS(=O)(=O)c3ccc(C)cc3)oc12`, the “activity, positive = re-replication” value rises from -1.72% to 18.1%.

Going from `O=C(C1Cc2ccccc2CN1C(=O)c1ccco1)N1CCN(c2ccccc2)CC1` (stereo unspecified) to `O=C(Cc1ccc(Br)cc1)N1CCN(c2ccccn2)CC1`, the “activity, positive = re-replication” value rises from 7.91% to 24.3%.

Compared with `COC(=O)Cc1cc(=O)oc2c(C)c(O)ccc12`, `COC(=O)c1cc(C)sc1NC(=O)CC1Nc2ccccc2NC1=O` (stereo unspecified) is higher in “activity, positive = re-replication” value: -7.36% for the first, 26.2% for the second.

First: Cc1nc(Nc2ccccc2C)c2cnn(C)c2n1
Second: COc1ccc(OCCNC(=O)c2cc(C3CC3)nc3c2cnn3C(C)C)cc1
The “activity, positive = re-replication” value of the first is higher: 21.9% for the first, -3.44% for the second.

Compared with `Cc1cc(C(=O)COc2ccc(Br)cc2F)c(C)n1C1CC1`, `Cc1cccc(NC(=O)CSc2nc3[nH]ncc3c(=O)[nH]2)c1` is higher in “activity, positive = re-replication” value: -1.62% for the first, 1.23% for the second.

First: CC(/C=N/NC(=O)c1ccncc1)=C\c1ccco1
Second: CC(=C/c1ccccc1)/C=N/NC(=O)c1cc(C)oc1C
The “activity, positive = re-replication” value of the first is lower: -2.95% for the first, 10.6% for the second.

Compared with `O=C(CC1NCCNC1=O)Nc1ccc(Oc2ccccc2)cc1` (stereo unspecified), `O=C(CSc1nc2[nH]ncc2c(=O)[nH]1)Nc1ccc(F)cc1` is higher in “activity, positive = re-replication” value: -9.06% for the first, 1.6% for the second.

First: COC(=O)Cc1nc2c(N)nc(N)nc2[nH]c1=O
Second: COc1ccccc1-n1nnnc1SCC(=O)NC(=O)Cc1ccccc1
The “activity, positive = re-replication” value of the first is higher: -1.99% for the first, -2.37% for the second.

Going from `Nc1ccc2c(c1)C(O)c1ccc(Cl)cc1-2` (stereo unspecified) to `S=C(NCc1ccco1)NCc1ccccc1Cl`, the “activity, positive = re-replication” value falls from 7.09% to 2.77%.

In the case of `COC(OC)c1ccnc(SCc2ccccc2Cl)n1`, the “activity, positive = re-replication” value was 2.9%.

In the case of `COc1ccc(OC)c(/C=C/C(=O)OCC(=O)Nc2ccc3c(c2)OCCO3)c1`, the Potency was 20.6 µM (active).
For `CCOC(=O)c1cc2c(=O)n3ccccc3nc2n(CC(C)C)c1=NC(=O)c1c(-c2c(F)cccc2Cl)noc1C`, the Potency was 3.26 µM (active).
In the case of `CCCN(CC(=O)Nc1ccccc1C)C(=O)c1ccc2[nH]c3c(c2c1)CC(C)CC3` (stereo unspecified), the Potency was 1.3 µM (active).
For `Cc1ccc(C(C)C)cc1OCC(=O)Nc1ccccc1N1CCCC1`, the Potency was 20.6 µM (active).
For `COc1ccc(/C=C/C(=O)Nc2c(C)nn(C)c2C)cc1COc1ccc(Br)cc1`, the Potency was 4.61 µM (active).
With `CCn1nc(C)c(NC(=O)/C=C/c2ccc(OC)c(COc3ccc(Br)cc3)c2)c1C` the Potency was 8.2 µM (active).
For `CC(=O)Nc1ccc(-c2csc(NC(=O)Nc3ccccc3)n2)cc1`, the Potency was 20.6 µM (active).
For `OC1CCCN(c2ncnc3c2nnn3Cc2c(F)cccc2Cl)C1` (stereo unspecified), the Potency was 16.4 µM (active).
With `Cn1c(Cc2cccc3ccccc23)nnc1SCC(=O)N1CCN(c2cccc(Cl)c2)CC1` the Potency was 13 µM (active).
For `CCn1c(=N)c(S(=O)(=O)c2ccc(F)cc2)cc2c(=O)n3ccccc3nc21`, the Potency was 13 µM (active).
With `Cc1ccc(Cn2c(=N)c(S(=O)(=O)c3ccc(C)cc3)cc3c(=O)n4ccccc4nc32)cc1` the Potency was 5.8 µM (active).
In the case of `Cc1cc(S(=O)(=O)c2cc3ccc(O)c(C)c3oc2=O)ccc1F`, the Potency was 10.3 µM (active).
For `CC(/C=N/NC(=O)c1cc(-c2ccc3ccccc3c2)n[nH]1)=C\c1ccco1`, the Potency was 7.31 µM (active).
With `O=C(CC1Nc2ccccc2NC1=O)Nc1ccccc1` (stereo unspecified) the Potency was 6.51 µM (active).
For `CCc1ccc(CNC(=O)C2CCN(c3nnc(C)c4c(C)n(-c5ccc(C)cc5)nc34)CC2)cc1`, the Potency was 7.31 µM (active).
For `O=C(/C=C/c1cccc(C(F)(F)F)c1)N1CCN(c2ccccn2)CC1`, the Potency was 9.2 µM (active).
With `Clc1ccccc1CSc1nnc(-c2ccco2)c(-c2ccco2)n1` the Potency was 18.4 µM (active).
With `Cc1cc(C)c2c(=O)[nH]c(SCC(=O)Nc3ccc(Br)cc3)nc2n1` the Potency was 11.6 µM (active).
With `COc1ccccc1-n1nnnc1S(=O)(=O)Cc1ccc(Cl)cc1` the Potency was 16.4 µM (active).
